A short description of experiment [1]: qHTS RealTime-Glo MT Cell Viability Assay in HEK293 cells - 16 hour (AID 1224872). Note: nearly all actives have a fitted effect of over 50% in size. Note: potency is the fitted concentration of half-maximal effect. Summed up:
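Assay medium contained NanoLuc luciferase plus cell-permeant prosubstrate, added with HEK293 cells at 600 cells/well. After 5 h at 37 C/5% CO2 compounds were added; plates stayed at 37 C for 40 h with serial luminescence reads.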
For orientation: Quantitative high-throughput screening tests each substance at several concentrations.

A short description of experiment [2]: A CellTox Green Cytotoxicity Assay to monitor cytotoxicity in HEK293 cells - 24 hour (AID 1224875). Note: nearly all actives have a fitted effect of over 45% in size. Note: potency is the fitted concentration of half-maximal effect. In short, it runs like this:
(§1)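 Tox21 screen in HEK293: membrane-impermeant cyanine dye fluoresces on binding dead-cell DNA; compound pinned 5 h post-seeding, plates held at 37 C, signal read repeatedly through 40 h.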

Experiment [3] in a line: A CellTox Green Cytotoxicity Assay to monitor cytotoxicity in HepG2 cells - 16 hour (AID 1224876). Note: nearly all actives have a fitted effect of over 45% in size. Note: potency is the fitted concentration of half-maximal effect. In short, it runs like this:
(§2)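 Measurements at 0, 8, 16, 24, 32 and 40 h of treatment captured CellTox Green fluorescence in HepG2 cells that had been co-plated with reagent and preincubated 5 h at 37 C/5% CO2.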

Experiment [4] can be described thus: qHTS RealTime-Glo MT Cell Viability Assay in HepG2 cells - 32 hour (AID 1224877). Note: nearly all actives have a fitted effect of over 55% in size. Summed up: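 qHTS, HepG2, 600 cells/well, RealTime-Glo (NanoLuc + prosubstrate) added with cells; 5 h preincubation; DMSO compound addition; 37 C; luminescence at 0/8/16/24/32/40 h.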
Experiment [5] is described as follows: A CellTox Green Cytotoxicity Assay to monitor cytotoxicity in HepG2 cells - 24 hour (AID 1224878). Note: nearly all actives have a fitted effect of over 45% in size. Note: potency is the fitted concentration of half-maximal effect. In short, it runs like this:
as §2

Experiment [6] in a line: A CellTox Green Cytotoxicity Assay to monitor cytotoxicity in HepG2 cells - 40 hour (AID 1224879). Note: nearly all actives have a fitted effect of over 40% in size. Note: potency is the fitted concentration of half-maximal effect. Summed up: as §2
Experiment [7] is described as follows: qHTS RealTime-Glo MT Cell Viability Assay in HEK293 cells - 0 hour (AID 1224880). Note: top concentration of the series differs between compounds; nearly all actives have a fitted effect of over 45% in size. In short, it runs like this: (§3)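 HEK293 + NanoLuc + prosubstrate, 600 cells/well; 5 h, 37 C/5% CO2; compound 23 nL in DMSO by pintool; 37 C; luminescence read at 0, 8, 16, 24, 32 and 40 h time points.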
A short description of experiment [8]: A CellTox Green Cytotoxicity Assay to monitor cytotoxicity in HEK293 cells - 32 hour (AID 1224881). Note: nearly all actives have a fitted effect of over 40% in size. Note: potency is the fitted concentration of half-maximal effect. Summed up: as §1
A short description of experiment [9]: qHTS RealTime-Glo MT Cell Viability Assay in HEK293 cells - 40 hour (AID 1224874). Note: nearly all actives have a fitted effect of over 50% in size. Note: potency is the fitted concentration of half-maximal effect. Conditions: RealTime-Glo luminescence; max response: active compounds read low. Summed up:
as §3

Experiment [10] in a line: qHTS RealTime-Glo MT Cell Viability Assay in HepG2 cells - 8 hour (AID 1224873). Note: nearly all actives have a fitted effect of over 55% in size. Summed up:
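Real-time viability: cells seeded at 600 per well together with NanoLuc and cell-permeant prosubstrate, compounds added after 5 h incubation. Luminescence tracked at 0, 8, 16, 24, 32 and 40 h of exposure.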

Inconclusive results are not listed. Unmarked numbers belong to inactive results. Active and inactive are the calls of the source. Calls come from the whole dose curve; as a rule, active = well fitted curve in the direction sought with a large enough effect in the repeat runs; inconclusive = weak or mixed curves; inactive = no such curve, though single readings can be large; an effect the other way counts as inactive or inconclusive.
% is set by controls: 0 for no effect and ±100 for the full control effect.

In the case of `CCNc1nc(NC(C)C)nc(OC)n1`, the Potency result in experiment [1], in [2], in experiment [3], in [4], in experiment [5] and in experiment [6] was “inactive” each time. Besides, the Potency entry in experiment [8] is “inactive”. The call in experiment [7] was inactive.
With `CC1=C(C(=O)Nc2ccccc2)S(=O)(=O)CCO1`, the Potency result in experiment [2], in [3], in experiment [4], in experiment [6] and in [8] was “inactive” in each case.
For `COc1cc(OC)nc(NC(=O)NS(=O)(=O)c2ncccc2OCC(F)(F)F)n1`, the Potency result in experiment [1], in experiment [2], in [3], in experiment [4], in experiment [5] and in [6] was “inactive” throughout. Besides, in experiment [8], the Potency result is “inactive”. For the same molecule, the max response in experiment [9] was 0.591%. For the same molecule, the result in [7] was inactive.
With `CC(C1CC1)C(O)(Cn1cncn1)c1ccc(Cl)cc1` (stereo not drawn), the Potency result in experiment [10], in experiment [2], in experiment [3], in experiment [4], in experiment [5] and in [6] was “inactive” throughout. In [8], the Potency result is “inactive”. The result in [7] was inactive.
As for `COc1ccc2c(c1OC)CN1CCc3cc4c(cc3C1C2)OCO4` (stereo not drawn), the Potency result in experiment [10], in experiment [2], in experiment [3], in experiment [4], in [5] and in experiment [6] was “inactive” throughout. Also, the Potency result in [8] was “inactive”. In addition, the molecule was classed as inactive in experiment [7].
Consider `O=[N+]([O-])c1cccc2c([N+](=O)[O-])cccc12`, for which the Potency result in [10], in experiment [2], in [3], in [4] and in experiment [8] was “inactive” in each case. Further, the Potency in [9] is 49.2 µM (active).
Turning to `Nc1cc(Cl)ccc1O`, the Potency result in experiment [10], in [2], in [3], in experiment [4], in experiment [6] and in experiment [8] was “inactive” throughout. Besides, in experiment [9], the max response was -11.2%. Also, the result in experiment [7] was inactive.
On to `CC1CCCCC1NC(=O)Nc1ccccc1` (stereo not drawn), for which the Potency entry in experiment [10], in experiment [2], in experiment [3], in [4], in [5] and in experiment [6] was “inactive” each time. The Potency result in experiment [8] is “inactive”. Also, in experiment [7], the outcome was inactive.
With `CC(C)(C)OC(=O)c1ncn2c1[C@@H]1CCCN1C(=O)c1c(Br)cccc1-2`, the max response in [9] was -21.6%. The Potency entry in experiment [2], in experiment [3], in experiment [4], in [5], in experiment [6] and in [8] was “inactive” in each case. In addition, in [7], the molecule was called inactive.
On to `Cc1ncc2n1-c1ccc(Cl)cc1C(c1ccccc1F)=NC2`, for which the Potency result in experiment [10], in [2], in experiment [3], in [4], in experiment [5] and in experiment [6] was “inactive” each time. In addition, the Potency result in [8] was “inactive”. In experiment [9], the Potency was 19 µM (active). For the same molecule, the outcome in [7] was inactive.
On to `C1CCC(C2CCCCC2)CC1`, for which the Potency result in experiment [1], in experiment [2], in experiment [3], in [4], in experiment [5] and in experiment [6] was “inactive” throughout. Besides, the Potency result in experiment [8] is “inactive”. Moreover, the outcome in experiment [7] was inactive.
Turning to `O=[N+]([O-])c1ccc(CBr)cc1`, the Potency entry in experiment [1], in experiment [2], in experiment [3], in experiment [4], in experiment [5] and in [6] was “inactive” in each case. Also, the Potency entry in experiment [8] is “inactive”. In experiment [7], the call was inactive.
`CNC(=O)N(C)c1nc2ccccc2s1`: the Potency result in experiment [1], in experiment [2], in experiment [3], in experiment [4], in experiment [6] and in experiment [8] was “inactive” each time. Also, the max response in experiment [9] is -18.7%. The outcome in [7] was inactive.
For `C#C[C@]1(O)C=C[C@H]2[C@@H]3CCC4=CC(=O)CC[C@@H]4[C@H]3CC[C@@]21CC`, the Potency entry in experiment [2], in experiment [3], in experiment [4], in experiment [6] and in experiment [8] was “inactive” each time. Also, the call in [7] was inactive.
As for `O=C1OC(CCN2CCCCC2)OC1(c1ccccc1)c1ccccc1` (stereo not drawn), the Potency entry in [1], in [2], in experiment [3], in experiment [4], in experiment [5] and in experiment [8] was “inactive” throughout. In addition, the max response in [9] is 5.83%. In addition, the outcome in experiment [7] was inactive.
As to `c1cc[c]([Hg][c]2ccccc2)cc1`, the Potency is 34.7 µM (active) in experiment [1]; 24.5 µM (active) in [9]; 43.6 µM (active) in experiment [2]; 49 µM (active) in [6]; 38.9 µM (active) in [8]. Moreover, the Potency result in experiment [3] and in experiment [4] was “inactive” in each case. For the same molecule, the call in [7] was inactive.
Regarding `CCOP(=O)(N=C1SCCS1)OCC`, the Potency result in [10], in [2], in [3], in [4], in experiment [5] and in [6] was “inactive” each time. Also, the Potency result in experiment [8] is “inactive”. In addition, the max response in [9] was 21.4%. Besides, the call in experiment [7] was inactive.
As for `c1coc(-c2nc3ccccc3[nH]2)c1`, the Potency result in experiment [10], in experiment [2], in experiment [3], in experiment [4], in [5] and in experiment [6] was “inactive” throughout. The Potency result in [8] is “inactive”. For the same molecule, the molecule was called inactive in experiment [7].
With `CC1COC2(c3ccccc3Cl)c3cc(Cl)ccc3NC(=O)CN12` (stereo not drawn), the Potency entry in experiment [10], in experiment [2], in experiment [3], in experiment [4] and in experiment [8] was “inactive” in each case. Further, the molecule was classed as inactive in experiment [7].
Regarding `CC(C(O)c1ccccc1)N(C)C/C=C/c1ccccc1` (stereo not drawn), the Potency result in experiment [10], in experiment [2], in [3], in experiment [4] and in experiment [8] was “inactive” each time. Besides, in experiment [9], the max response is -19.6%. Moreover, the molecule was called inactive in experiment [7].
Consider `CCCCc1ccc(O)cc1`, for which the Potency result in experiment [10], in [2], in experiment [4] and in experiment [8] was “inactive” in each case. In addition, the Potency in [9] is 15.5 µM (active); in experiment [3], 21.8 µM (active); in experiment [5], 21.8 µM (active); in experiment [6] it was 21.8 µM (active). In addition, the molecule was called inactive in experiment [7].
Take `CC1(C(=O)Nc2ccc(O)c(Cl)c2Cl)CCCCC1`: the Potency entry in experiment [10] and in [4] was “inactive” each time. Besides, the result in experiment [7] was inactive.
Consider `ClC(Cl)C(Cl)Cl`, for which the Potency entry in experiment [1], in experiment [2], in [4] and in experiment [8] was “inactive” throughout. Also, the max response in experiment [9] is 0.239%. For the same molecule, the molecule was classed as inactive in experiment [7].
`Fc1ccc(C2(Cn3cncn3)OC2c2ccccc2Cl)cc1` (stereo not drawn): the Potency in experiment [9] was 27.5 µM (active). The Potency result in experiment [2], in [3], in experiment [4] and in experiment [8] was “inactive” in each case. In [7], the call was inactive.
Take `O=C(Nc1ccccc1)N(Cc1ccc(Cl)cc1)C1CCCC1`: the Potency in [1] was 21.9 µM (active). Moreover, the Potency entry in experiment [2], in experiment [3], in experiment [5], in [6] and in [8] was “inactive” throughout. Further, the result in experiment [7] was inactive.
In the case of `O=C(CCCN1CCC(n2c(=O)[nH]c3ccccc32)CC1)c1ccc(F)cc1`, the Potency entry in experiment [10], in [2], in experiment [4], in experiment [5], in experiment [6] and in experiment [8] was “inactive” throughout. Further, the call in experiment [7] was inactive.
For the molecule `[As]#[In]`, the Potency entry in [10], in experiment [2], in experiment [3], in experiment [4] and in experiment [8] was “inactive” in each case. Also, the outcome in experiment [7] was inactive.
On to `O=P(O)(Oc1ccccc1)Oc1ccccc1`, for which the Potency result in experiment [10], in experiment [2], in [3], in experiment [4], in experiment [5] and in experiment [6] was “inactive” throughout. Further, the Potency entry in [8] is “inactive”. The outcome in experiment [7] was inactive.
As for `CCCCc1c(C)nc(NCC)[nH]c1=O`, the Potency result in [2], in [3], in experiment [4] and in experiment [8] was “inactive” throughout. Besides, the molecule was classed as inactive in [7].
Turning to `CC(COc1ccc(Oc2ccccc2)cc1)Oc1ccccn1` (stereo not drawn), the Potency entry in [10], in experiment [2], in experiment [3], in experiment [4], in experiment [5] and in [6] was “inactive” throughout. Besides, the Potency entry in [8] is “inactive”. Besides, the molecule was classed as inactive in experiment [7].

Values taken from PubChem BioAssay (Tox21).
